Assay outcomes: PubChem, National Center for Advancing Translational Sciences (NCATS)
In the library only some 19% were active in any assay of this set; here they are far more common.
HT1080-NT tox: kills 2HG-producing HT-1080-NT fibrosarcoma cells; HT-1080-NT fibrosarcoma viability, CellTiter-Glo ATP luminescence, 48 h; Potency, µM (series often up to 46.1 µM), inactives show at the highest dose activity, negative = less viability, hits mostly cytotoxic; 360,000 tested, 1.6% active;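 further: NT is the 2HG producing partner of a matched IDH1 knockdown line; 0% = DMSO-treated cells and -100% = media-only wells without cells; nearly all actives have a fitted effect of over 55% in size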
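Viability by CellTiter-Glo luminescence after 48 h compound exposure at 37C of HT-1080-NT cells (750/well, RPMI, 5% FBS). % activity scaled between DMSO wells and medium-only wells, then curve-fitted and categorized by curve class.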
DT40 TDP1 CPT: growth inhibition of DT40 Tdp1-/-;hTDP1 cells with camptothecin (screen for TDP1 inhibitors). chicken DT40 Tdp1-/-;hTDP1 cells + 20 nM CPT, ATP luminescence, 48 h. Potency, µM (top dose mostly 46.2 µM), inactives show top-dose activity change, negative = growth inhibition, usual class: inhibitors. 420,000 tested, 12% active. AID 686979; further: nearly all actives have a fitted effect of over 55% in size
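Chicken DT40 Tdp1-/- cells stably complemented with human TDP1 were seeded at 400 cells/well in medium containing 20 nM camptothecin, exposed to pin-transferred compounds, and grown at 37 °C for at least 48 hr. Viability was read as ATP luminescence.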
KB-3-1 cytotox: KB-3-1 parental cell cytotoxicity | KB-3-1 viability, CellTiter-Glo ATP luminescence, 72 h | Potency, µM (series often up to 46.1 µM), most hits filed as cytotoxic | 400,000 tested, 1.4% active | AID 1347075; further: nearly all actives have a fitted effect of over 60% in size
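Multi-concentration cytotoxicity screen in KB-3-1 cells grown in DMEM lacking phenol red with 10% FBS. After 72 h at 37 °C with compound, ATP-dependent luminescence was recorded.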
KB-V1 cytotox: KB-V1 MDR subline cytotoxicity | Potency, µM (highest dose often 46.1 µM), actives largely listed as cytotoxic | KB-V1 MDR cells viability, CellTiter-Glo, 72 h | AID 1347076 | 400,000 tested, 3.4% active; further: nearly all actives have a fitted effect of over 60% in size
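Readout: CellTiter-Glo luminescence, 10 min after addition. Cells: KB-V1 MDR subline, 72 h at 37 degrees C with compound. Analysis: corrected, normalized data fitted to concentration-effect curves.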
HT1080 IDH1KD tx: toxicity to HT-1080 IDH1 knockdown cells (counter line). HT-1080 IDH1 knockdown viability, ATP luminescence, 48 h. Potency, µM (series often up to 46.1 µM), for the others: at the top dose activity, negative = toxicity, usual class: cytotoxic. 360,000 tested, 2% active. AID 686971;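 further: 0% = DMSO wells and -100% = cell-free medium wells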
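Cytotoxicity counter-line: IDH1KD HT-1080, 48 h, CellTiter-Glo. Curves classed by r2, magnitude and activity.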
TDP1 cell noCPT: qHTS for Inhibitors of human tyrosyl-DNA phosphodiesterase 1 (TDP1): qHTS in cells in absence of CPT. DT40 Tdp1-/- hTDP1 cells, no CPT, ATP luminescence, 48 h. Potency, µM (highest dose often 46.2 µM), without a hit: at the top dose activity change, negative = growth inhibition, usual class: inhibitors. 420,000 tested, 15% active. AID 686978, 2013; further: nearly all actives have a fitted effect of over 55% in size
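DT40 Tdp1-/-;hTDP1 cells, no CPT (DMSO vehicle only), 400 cells/well; compounds pin-transferred; ≥48 hr, 37 °C; CellTiter-Glo 30 min RT dark, luminescence read.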
An asterisk follows results filed as active; i = inactive; ? = inconclusive; / = no result given; [ ] = another dose, or the depositor's remark. The call rests on the fitted dose curve; in most records, active means well fitted curve in the direction sought with a large enough effect; inconclusive means small, poorly fitted or top-dose-only effect, or another doubt; inactive means no such curve, though single readings can be large; an effect the other way counts as inactive or inconclusive. Unless noted, on the % scale 0 is the no-effect control and ±100 the full control effect; potency means the concentration at half of the fitted maximal effect.

SMILES	HT1080-NT tox	DT40 TDP1 CPT	KB-3-1 cytotox	KB-V1 cytotox	HT1080 IDH1KD tx	TDP1 cell noCPT
CCN(CCCNC(=O)CC(C(=O)N1CCc2ccccc21)n1ccnc1)c1cccc(C)c1 (configuration not stated)	-2%	-24%	i	12µM*	?	-14%
COCCN1CCN(C(=O)c2cnn(-c3nccc(-c4ccccc4OC)n3)c2-c2ccco2)CC1	/	-1%[9.04 µM]	/	/	/	-10%
Cn1cc(S(=O)(=O)N2CCCCC2)cc1C(=O)N1CCN(c2ccccc2F)CC1	/	-23%	i	i	/	?
CCN1C(=O)Cc2cc(S(=O)(=O)NCCc3ccccc3)ccc21	-5%	-14%	i	i	8%	?
CCc1cccc(NC(=S)N2CCC(c3ccccc3)C2)c1 (configuration not stated)	-4%	?	i	i	0%	?
Cn1c(=O)oc2cc(S(=O)(=O)NCCC(=O)Nc3ccc(F)c(Cl)c3)ccc21	/	?	i	i	/	?
CCC(=O)N(Cc1ccco1)Cc1cc2cccc(C)c2n2nnnc12	-2%	6%	i	i	-1%	20%
Cc1c(Cl)cccc1NC(=O)Nc1cnccn1	2%	-20%	16µM*	?	-2%	-5%
COc1ccc(CNC(=O)CN2N=C(c3ccccc3)CCC2=O)c(OC)c1	/	-22%	/	/	/	?
COc1ccc([C@H]2CC(=O)C=C(c3ccc(CNC(=O)OC(C)(C)C)cc3)C2)cc1	-26%	?	?	?	?	23µM*
CCCCCC(=O)N/N=C(\C)c1ccc(N2CCCCC2)cc1	-12%	-6%	i	i	0%	?
CCCCNC(=O)c1nn(-c2ccc(C)cc2)c(=O)n(C)c1=O	/	-13%	i	i	/	-19%
COc1ccc(-c2coc3c(O)c(OC)ccc3c2=O)cc1	/	-22%	/	/	/	?
COc1ccc(CCN(C)C(=O)c2cc(-c3ccccc3)nc3ccccc23)cc1OC	-5%	?	i	i	6%	23µM*
Brc1cccc[n+]1C/C=C/C[n+]1ccccc1Br	/	0%	i	i	/	-18%
O=C(C(=O)N1CCN(c2cccc(Cl)c2)CC1)N1CCCCC1	19%	17%	i	i	-16%	-21%
CN1CCc2nc3sc(C(=O)c4ccc(F)cc4)c(N)c3cc2C1	/	?	i	i	/	?
CS(=O)(=O)N1CCC(N2CCN(Cc3ccccc3)C(=O)C2=O)CC1	/	5%	i	i	/	-14%
O=C(O)c1nn(-c2ccccc2)nc1-c1nn(-c2ccccc2)nc1C(=O)O	11%	-7%	i	i	15%	1%
O=C(NO)c1ccccc1	/	24µM*	/	/	/	22µM*
Cc1cc(NC(=O)c2noc3c2CCCCC3)nn1Cc1ccc(Cl)cc1	2%[9.24 µM]	-29%	i	i	-7%	-29%
CN(C)c1ccc(CNC(=O)Cn2ccc3cc(S(=O)(=O)N4CCCCCC4)ccc32)cc1	/	?	i	i	/	5.8µM*
CC(C)c1ccc(NC(=O)c2cnc3sc(N4CCCC4)nn3c2=O)cc1	/	2.9µM*	/	/	/	2.1µM*
CCOC(=O)c1cc2c(ccn2C)n1CC(=O)N1CCN(c2cccc(C(F)(F)F)c2)CC1	-8%	16µM*	i	i	-14%	16µM*
CCc1nc2ccc(C(=O)Nc3cccc(NS(C)(=O)=O)c3)cn2c1N(CCC(C)C)CCN(C)C	?	16µM*	i	i	?	18µM*
SMILES	HT1080-NT tox	DT40 TDP1 CPT	KB-3-1 cytotox	KB-V1 cytotox	HT1080 IDH1KD tx	TDP1 cell noCPT
Cc1ccc(-c2nc(S(=O)(=O)c3ccc(C)cc3)c(N3CCCCC3)o2)cc1	/	6.5µM*	i	i	/	7.3µM*
Cn1cnc([N+](=O)[O-])c1Sc1ccncn1	-10%	-28%	i	i	-10%	13µM*
C=C(NC(=O)C(=C)NC(=O)c1csc(C2=NC3c4csc(n4)C4NC(=O)c5csc(n5)C(C(C)(O)C(C)O)NC(=O)C5CSC(=N5)C(=CC)NC(=O)C(C(C)O)NC(=O)c5csc(n5)C3(CC2)NC(=O)C(C)NC(=O)C(=C)NC(=O)C(C)NC(=O)C(C(C)CC)NC2C=Cc3c(C(C)O)cc(nc3C2O)C(=O)OC4C)n1)C(N)=O (configuration not stated)	/	4.1µM*	/	/	/	5.2µM*
O=[N+]([O-])c1cc(N=Nc2ccc3ccccc3c2)ccc1O	-7%	18µM*	i	i	0%	?
CCOC(=O)N1CCN(c2cc3[nH]c(=S)[nH]c3cc2F)CC1	9%	?	i	i	26%	2%
O=C1C(=O)c2ccc(-c3ccccc3)cc2-c2ccccc21	3.7µM*	0.92µM*	4.1µM*	3.7µM*	3.3µM*	2.6µM*
COc1ccc(C(=O)N2CC(c3ccc(Cl)cc3)CC2=O)cc1 (configuration not stated)	5%	-1%	i	i	6%	-20%
CCNc1ncc2nc(-c3cccs3)c(=O)n(-c3ccccc3)c2n1	/	-18%	/	/	/	-6%
CSc1nc(N)nc2c1ncn2CC(=O)N1CCN(Cc2c(C)cc(C)cc2C)CC1	?	1.8µM*	?	i	?	0.82µM*
CC/C(=C\C(=O)c1ccncc1)Nc1ccc(O)cc1	-1%	?	i	i	-12%	21µM*
Cc1c2cnn(CC(=O)NC(C)C)c(=O)c2c(C)n1Cc1ccccc1Cl	/	?	i	i	/	?
CCCCCCCCCCCC[n+]1ccc(C)c2ccccc21	/	2µM*	4.1µM*	i	/	2µM*
Cc1ccc(S(=O)(=O)N2C[C@@H]3[C@H]4CC[C@H](C4)[C@@H]3[C@@H](C)[C@@H]2c2ccco2)cc1	-13%	?	i	i	-28%	?
